# Most compounds without a hit are left out; they make up all but 1.5% or so of the library.
# NadD inh = blocks S. aureus nicotinate mononucleotide adenylyltransferase. hit rate 0.78% among 360,000. inhibition, % at 20 µM. purified NadD enzyme, colorimetric absorbance read-out; in the data active means inhibition above about 26%
# Neddyl block = cullin neddylation inhibition | TR-FRET cullin neddylation, biochemical | hit rate 0.58% among 360,000 | P61081+Q13564 | inhibition, % at 25 µM; in the data active means inhibition above about 36%
# NPR1 activator = GC-A (human) enzyme activation; P16066; HEK293 GC-A cells, cGMP TR-FRET, EC30 ANP; 0% at EC30 ANP, 100% saturating ANP; activation, % at 10 µM; hit rate 0.14% among 370,000; AID 1671463; in the data active means activation above about 40%
# NPR2 activator = GC-B (human) receptor activation | P20594 | HEK293-GC-B cells, CNP EC30, cGMP TR-FRET; 0% at EC30 CNP, 100% saturating CNP | activation, % at 10 µM | hit rate 0.11% among 370,000 | AID 1920062;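 active means activation at 10 µM reaching about 35% in either raw or pattern-adjusted values, limit read from the data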
# Target sequence (P20594 whole entry, looked up): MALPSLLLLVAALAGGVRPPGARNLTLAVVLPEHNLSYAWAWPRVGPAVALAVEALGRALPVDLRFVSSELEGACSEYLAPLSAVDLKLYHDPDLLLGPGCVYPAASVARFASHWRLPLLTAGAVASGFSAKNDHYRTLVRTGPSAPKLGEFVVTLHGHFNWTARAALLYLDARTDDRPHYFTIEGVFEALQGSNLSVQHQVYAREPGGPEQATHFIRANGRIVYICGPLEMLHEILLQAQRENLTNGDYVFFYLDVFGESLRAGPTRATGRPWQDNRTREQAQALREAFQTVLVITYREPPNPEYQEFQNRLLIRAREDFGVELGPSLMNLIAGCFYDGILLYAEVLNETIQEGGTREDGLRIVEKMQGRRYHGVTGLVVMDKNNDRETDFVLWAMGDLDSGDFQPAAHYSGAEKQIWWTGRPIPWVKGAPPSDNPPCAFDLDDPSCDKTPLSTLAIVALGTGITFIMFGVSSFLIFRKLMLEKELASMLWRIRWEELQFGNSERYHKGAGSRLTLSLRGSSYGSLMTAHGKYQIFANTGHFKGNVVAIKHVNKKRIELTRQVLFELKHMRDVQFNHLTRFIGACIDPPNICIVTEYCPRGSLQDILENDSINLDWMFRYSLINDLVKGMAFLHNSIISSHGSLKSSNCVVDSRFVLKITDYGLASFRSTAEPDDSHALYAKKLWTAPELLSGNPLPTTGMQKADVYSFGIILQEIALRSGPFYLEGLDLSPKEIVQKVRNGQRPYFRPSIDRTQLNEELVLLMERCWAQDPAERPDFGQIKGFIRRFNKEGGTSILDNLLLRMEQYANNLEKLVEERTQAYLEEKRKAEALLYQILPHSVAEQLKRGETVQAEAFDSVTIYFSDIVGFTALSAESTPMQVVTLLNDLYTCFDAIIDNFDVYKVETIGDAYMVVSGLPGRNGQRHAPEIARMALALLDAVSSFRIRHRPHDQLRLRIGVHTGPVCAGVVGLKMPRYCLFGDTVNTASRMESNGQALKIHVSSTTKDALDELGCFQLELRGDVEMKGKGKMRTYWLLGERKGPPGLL
# Neddyl conf = cullin neddylation inhibition, confirmation. AID 652217. calls only at 25 µM. hit rate 13% among 1,800. shares compounds with Neddyl block. TR-FRET cullin neddylation biochemical assay; in the data active means inhibition above about 40%;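 further: neddylation substrate is the cullin 1 ring ligase complex with SKP2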
# * marks the source's active call; other numbers are inactive results; i = inactive; / = no result given; + = active, no number.
SMILES,NadD inh,Neddyl block,NPR1 activator,NPR2 activator,Neddyl conf
Nc1cc(=O)[nH]c(SCC(=O)N2N=C(c3ccc(Cl)cc3)CC2c2ccco2)n1 (configuration not stated),27.6,7.9,-4.7,-0.3,/
CCCCCNc1nc(N2CCCC2)c2c(c1C#N)CCN(C)C2,7.3,44.0*,23.8,9.3,i
COc1cccc(CC(=O)n2nc(N)c3cc4ccc(OC)cc4nc32)c1,6.9,41.1*,-0.9,0.2,i
S=c1[nH]c(-c2ccccc2)cn1/N=C/c1ccc(Br)cc1,9.3,41.8*,9.6,-4.9,i
Cc1[nH][nH]c(=O)c1C(c1c(C)[nH][nH]c1=O)c1cn(Cc2ccc(F)cc2)c2ccccc12,12.1,2.4,/,/,/
COc1cccc2c1C(=O)c1c(O)c3c(c(O)c1C2=O)C[C@@](O)(C(C)=O)C[C@@H]3O[C@H]1C[C@H](N)[C@H](O)[C@H](C)O1,-7.6,-123.9,8.3,-0.5,/
c1ccc2c(-c3cncc4ccccc34)cncc2c1,-1.4,16.5,-11.3,1.7,/
COc1ccc2ccccc2c1C=NNC(=O)c1cc(-c2ccc(C)c(C)c2)n[nH]1,/,/,-4.8,10.7,/
CC(C)(C)NC(=O)c1cc(-c2ccc3c(c2)OCO3)nc2ccccc12,-2.7,45.9*,1.5,1.9,i
CC(=O)Nc1ccc(Nc2nc(C)nc3c2nnn3Cc2ccccc2Cl)cc1,-5.0,/,-1.3,2.9,/
COc1ccc(S[C@]2(C(=O)N3CCOCC3)CC(=O)N(c3ccsc3)[C@@H]2c2ccc(OC)cc2)cc1,/,/,-10.2,-10.0,/
OCCN1CCN(c2nc3ccccc3nc2-c2ccccc2)CC1,-7.1,38.5*,4.6,2.5,i
COC(=O)c1cc(-c2cccc3c2sc2ccccc23)c(=O)n2c1CCC2,/,/,2.0,8.7,/
CCNc1nnc(-c2ccncc2)s1,-3.6,/,-1.7,-9.5,/
Cc1cccc(-n2nc3c(c2NC(=O)c2ccc(S(=O)(=O)N4CCOCC4)cc2)CSC3)c1C,7.1,11.3,-0.1,-0.9,/
CC1(C)Oc2ccc3ccc(=O)oc3c2/C(=C/O)C1=O,1.0,44.5*,-2.6,1.0,i
CC(C)(C)c1ccc(/C=C2\CCn3c2nc2cc(C(=O)O)ccc2c3=O)cc1,8.3,45.5*,/,/,+
CCCCCCCCN1C(=O)[C@@H](CC(=O)NCc2ccc(OC)c(OC)c2)C[C@@]2(C(=O)OC)C1=C[C@H](C(C)C)O[C@@H]2C1CC1,/,/,-6.0,5.2,/
CCCn1c(SCC(=O)N2N=C3/C(=C/c4ccc(OC)cc4)CCCC3C2c2ccc(OC)cc2)n[nH]c1=O (configuration not stated),8.4,46.8*,-5.2,-11.5,i
Cc1cccc(C(=O)Oc2ccc(/C=N/NC(=O)c3ccncc3)cc2)c1,0.0,40.1*,3.4,7.2,i
CCc1ccccc1NC(=O)NNC(=O)c1ccc2ccccc2c1O,-5.9,38.0*,-2.3,0.6,i
COC(=O)[C@]12C[C@H](CC(=O)NCCCCc3ccccc3)C(=O)N(CCC3=CCCCC3)C1=C[C@H](C1CCCC1)O[C@@H]2C,/,/,-2.7,-4.2,/
CC1(C)Oc2cc3oc(-c4cc(O)cc(O)c4)cc3cc2CC1O (configuration not stated),2.0,42.1*,-5.8,-16.1,i
COc1ccc(NC(=O)NNC(=O)c2ccc3ccccc3c2O)c(OC)c1,-0.8,43.9*,1.6,-1.1,i
CCc1cc(=O)oc2cc(OS(C)(=O)=O)ccc12,0.5,41.9*,-3.9,-4.8,/
CCN(CC)CCNC(=O)Cn1c(-c2ccccn2)nc2ccccc21,-3.2,47.5*,-0.3,1.0,+
Cc1cccc(NC(=O)C2CCN(c3nnc(-n4cccc4)s3)CC2)c1C,/,/,-1.2,2.9,/
CCOc1ccccc1NC(=O)C(OC(=O)c1ccccc1)c1ccccc1 (configuration not stated),-5.4,7.8,3.8,5.8,/
Nc1nccc(/C=C/c2ccc(Cl)cc2)n1,-9.1,37.2*,9.8,-4.9,i

# Bioassay records as filed in PubChem.
